# miR-122 inh: raises miR-122 sensor activity in Huh7 cells; activation, % at 12.5 µM; hit rate 0.14% among 340,000; Huh7 psiCHECK-miR122 Renilla luciferase sensor, 48 h;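 active = mean activation of 30% or more, with every replicate also reaching 30%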;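 also: 0% = median of neutral control wells and 100% = median of positive control wells; higher luciferase signal means stronger suppression of miR-122 activity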
# An asterisk follows results filed as active. Many of the other results were omitted from the sample, so hits are more common in it than they were.
SMILES,miR-122 inh
C[C@H]1CN([C@@H](C)CO)S(=O)(=O)c2ccc(C#CC(C)(C)O)cc2O[C@H]1CN(C)C(=O)C1CCC1,5
CC(C)CC#Cc1cnc2c(c1)C(=O)N([C@@H](C)CO)C[C@@H](C)[C@@H](CN(C)C(=O)Cc1ccccc1)O2,9
C[C@@H]1CN([C@@H](C)CO)C(=O)c2cc(Br)cnc2O[C@@H]1CN(C)CC1CCOCC1,6
COCC#Cc1ccc2c(c1)O[C@H](CN(C)C(=O)COC)[C@H](C)CN([C@@H](C)CO)S2(=O)=O,13
COCC(=O)N(C)C[C@@H]1Oc2cc(C#CC(C)C)ccc2S(=O)(=O)N([C@H](C)CO)C[C@@H]1C,0
CCCNC(=O)N(C)C[C@@H]1Oc2cc(Br)ccc2S(=O)(=O)N([C@H](C)CO)C[C@H]1C,4
CCC(=O)N(C)C[C@H]1Oc2cc(C#C[C@@H](C)O)ccc2S(=O)(=O)N([C@@H](C)CO)C[C@H]1C,1
C[C@H](CO)N1C[C@H](C)[C@@H](CN(C)C(=O)C2CCC2)Oc2cc(C#CC(C)(C)O)ccc2S1(=O)=O,-9
CCCC#Cc1ccc2c(c1)O[C@H](CN(C)C(=O)c1ccccn1)[C@@H](C)CN([C@H](C)CO)S2(=O)=O,-128
C[C@H](CO)N1C[C@H](C)[C@H](CN(C)S(=O)(=O)c2cn(C)cn2)Oc2ncc(-c3cccc(C(F)(F)F)c3)cc2C1=O,4
CCCNC(=O)N1C[C@H](C)[C@H](OC)CN(C)C(=O)c2cc(NS(=O)(=O)CC)ccc2OC[C@@H]1C,-24
COc1cccc(S(=O)(=O)N(C)C[C@@H]2Oc3ncc(-c4ccc(F)cc4)cc3C(=O)N([C@H](C)CO)C[C@@H]2C)c1,6
C[C@H](CO)N1C[C@H](C)[C@H](CN(C)C(=O)c2cccc(F)c2)Oc2ncc(-c3cccc(F)c3)cc2C1=O,-3
CC1CCN(CCc2nc3cc(NC(=O)Nc4ccccc4)ccc3n2C)CC1,31*
CCCC(=O)Nc1ccc2c(c1)C(=O)N(C)[C@@H]1CC[C@H](CC(=O)NCCN3CCCCC3)O[C@H]1CO2,50*
C[C@H](CO)N1C[C@H](C)[C@H](CN(C)Cc2ccccc2C(=O)O)Oc2ncc(C3=CCCCC3)cc2C1=O,0
C[C@H]1CN([C@@H](C)CO)C(=O)c2cc(C#CC3CC3)cnc2O[C@@H]1CN(C)C,4
Cc1ccc(-c2ccc3c(c2)O[C@H](CN(C)Cc2ccc(F)cc2)[C@@H](C)CN([C@H](C)CO)S3(=O)=O)cc1,-98
CCCNC(=O)N1C[C@@H](C)[C@H](OC)CN(C)C(=O)c2cc(NS(=O)(=O)CC)ccc2OC[C@@H]1C,1
Cc1ccc(S(=O)(=O)N/N=C/c2ccc(OCC(=O)Nc3ccccc3Cl)cc2)cc1,-219
CCNC(=O)Nc1ccc2c(c1)C(=O)N(C)[C@H]1CC[C@H](CC(=O)NCCN3CCCC3)O[C@@H]1CO2,37*
CCc1nc2sc(C)c(C)c2c(=O)n1CCO,35*
COc1ccccc1S(=O)(=O)N(C)C[C@@H]1Oc2ncc(-c3ccc(C)cc3)cc2C(=O)N([C@@H](C)CO)C[C@H]1C,4
COc1ccc(-c2cnc3c(c2)C(=O)N([C@H](C)CO)C[C@@H](C)[C@@H](CN(C)Cc2ccccn2)O3)cc1,1
COc1ccccc1C#Cc1cnc2c(c1)C(=O)N([C@H](C)CO)C[C@H](C)[C@@H](CN(C)C(=O)c1ccc3c(c1)OCO3)O2,35*
SMILES,miR-122 inh
C[C@@H]1CN([C@@H](C)CO)C(=O)c2cc(C#Cc3ccccn3)cnc2O[C@@H]1CN(C)C(=O)CCN1CCCCC1,9
C[C@H](CO)N1C[C@H](C)[C@@H](CN(C)Cc2ccccc2)Oc2ncc(-c3cccc(C#N)c3)cc2C1=O,11
CCS(=O)(=O)Nc1ccc2c(c1)C(=O)N(C)C[C@H](OC)[C@@H](C)CN[C@@H](C)CO2,-3
C[C@H]1CN([C@@H](C)CO)C(=O)c2cc(-c3ccncc3)cnc2O[C@H]1CN(C)C(=O)C1CCOCC1,-1
COc1ccc(-c2ccc3c(c2)O[C@H](CN(C)C(=O)c2ccccc2F)[C@H](C)CN([C@H](C)CO)S3(=O)=O)cc1,4
C[C@@H]1CCCCO[C@@H](CN(C)Cc2ccc3c(c2)OCO3)[C@H](C)CN([C@H](C)CO)C(=O)c2cc(NC(=O)Nc3ccc(C(F)(F)F)cc3)ccc2O1,34*
CCCNC(=O)N(C)C[C@H]1Oc2cc(C#Cc3cccc(F)c3)ccc2S(=O)(=O)N([C@H](C)CO)C[C@@H]1C,-30
C[C@@H]1CN([C@H](C)CO)S(=O)(=O)c2ccc(-c3ccc(C#N)cc3)cc2O[C@@H]1CN(C)C(=O)C1CC1,6
CCC(=O)N(C)C[C@H]1Oc2cc(-c3cccc(C#N)c3)ccc2S(=O)(=O)N([C@H](C)CO)C[C@H]1C,9
CCC(=O)Nc1ccc2c(c1)C(=O)N(C)C[C@H](OC)[C@@H](C)CN(C(C)=O)[C@@H](C)CO2,-3
COc1ccccc1N(CC(=O)N1CCCCC1C)S(=O)(=O)c1ccc(Cl)cc1 (stereo not given),-128
Cc1ccc(S(=O)(=O)Nc2ccc3c(c2)C(=O)N([C@@H](C)CO)C[C@H](C)[C@H](CN(C)C(=O)Nc2ccc(F)cc2)OCCCC[C@@H](C)O3)cc1,-94
CCCNC(=O)N(C)C[C@@H]1Oc2ncc(C#CCC(C)C)cc2C(=O)N([C@@H](C)CO)C[C@H]1C,2
CN1C(=O)c2cc(NC(=O)c3ccc(C(F)(F)F)cc3)ccc2OC[C@@H]2O[C@@H](CC(=O)NC3Cc4ccccc4C3)CC[C@@H]21,55*
C[C@@H]1CN([C@@H](C)CO)C(=O)c2cc(NC(=O)Nc3cccc4ccccc34)ccc2O[C@@H](C)CCCCO[C@@H]1CN(C)CC1CCCCC1,34*
COc1ccc(C(=O)Nc2ccc3c(c2)OC[C@H](C)N(C)C[C@H](C)[C@H](OC)CN(C)C3=O)cc1,-2
C[C@@H]1CN([C@@H](C)CO)S(=O)(=O)c2ccc(-c3ccc(F)cc3)cc2O[C@@H]1CN(C)C(=O)C1CCOCC1,11
COc1ccc(NS(=O)(=O)c2ccc(OC)c3ccccc23)cn1,-356
CO[C@@H]1CN(C)C(=O)c2ccc(NC(=O)NC(C)C)cc2OC[C@@H](C)NC[C@@H]1C,-1
CC(C)CC#Cc1ccc2c(c1)O[C@@H](CN(C)C(=O)NC1CCCC1)[C@H](C)CN([C@H](C)CO)S2(=O)=O,-24
C[C@H]1CN([C@@H](C)CO)S(=O)(=O)c2ccc(-c3cccc(C#N)c3)cc2O[C@@H]1CN(C)Cc1ccccn1,-1
CCCC#Cc1ccc2c(c1)O[C@H](CN(C)C(=O)c1cccnc1)[C@H](C)CN([C@H](C)CO)S2(=O)=O,11
C[C@@H]1CN([C@@H](C)CO)S(=O)(=O)c2ccc(C#C[C@@H](C)O)cc2O[C@H]1CN(C)C(=O)Cc1ccccn1,0
CCCN1C[C@H](C)[C@@H](OC)CN(C)C(=O)c2ccc(NC(=O)COC)cc2OC[C@H]1C,0
COc1ccccc1C#Cc1ccc2c(c1)O[C@H](CN(C)Cc1cncnc1)[C@H](C)CN([C@@H](C)CO)S2(=O)=O,-12
Cc1cccc(S(=O)(=O)C(C#N)c2nc3ccccc3nc2N2CCCC2)c1 (stereo not given),-119
C[C@@H]1CN([C@@H](C)CO)C(=O)c2cc(-c3ccc(C#N)cc3)cnc2O[C@@H]1CN(C)CC1CCOCC1,7
CCOC(=O)C1CCN(C(c2cccnc2)c2c(NC(=O)c3ccco3)sc(C)c2C)CC1 (stereo not given),39*
Cc1ccc(S(=O)(=O)c2ccc([N+](=O)[O-])cn2)cc1,33*

# Assay outcomes as filed in PubChem.
